# According to PubChem BioAssay:
# Active and inactive are the calls of the source.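 Rule for the calls, unless noted: active = fluorescence slope higher than the sample average by over 3 SD (cut at about -0.22 in these data, passing the limit was not always enough); inactive = the rest.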
# Test system: not listed separately
# Experiment: endothelial E-selectin expression blockers – imaging, HUVEC, immunofluorescence, MLSMR starter and 10KST1 sets, primary screen (AID 487;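 active = visually confirmed hit in the image check and inhibition above 20%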;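 for inhibition: signal is fraction of cell area covered by stained E-selectin grains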;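 for nuclei count: 100% = median nuclei count of all wells on the same plate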)
# Conditions: HUVEC TNFalpha-induced E-selectin immunofluorescence imaging, at 2 µM; inhibition: stronger effect = higher value; nuclei count: measured here: cell number, toxicity
SMILES,nuclei count [%],inhibition
CC(C)OC(=O)c1cc(NC(=O)C2C3CCC(O3)C2C(=O)O)cc(C(=O)OC(C)C)c1 (stereo not given),113,-49.1% (inactive)
O=C(CSc1nnc(-c2ccc(Br)cc2)n1C1CCCCC1)N1CCCC1,81.3,4.3% (inactive)
O=C(c1nn2cccnc2c1Cl)N1CCN(c2ccccc2)CC1,94.5,-45.6% (inactive)
CCCN1Cc2cccc(C(=O)NC3CCCC3)c2C1=O,101,-62.4% (inactive)
CS(=O)(=O)N(CC(=O)Nc1ccc2c(c1)OCO2)Cc1ccc(Cl)cc1,88.8,-20.4% (inactive)
COC(=O)C1C2C=CC3(CN(CC4CCCO4)C(=O)C13)O2 (stereo not given),98.5,9.9% (inactive)
Cc1ccc(F)cc1NC(=O)C1CCCN(c2ncccn2)C1 (stereo not given),118,-56.9% (inactive)
CC(OC(=O)c1ccco1)C(=O)NCc1cccs1 (stereo not given),113,-95.9% (inactive)
CCc1nnc(NC(=O)CSc2nnc(-c3ccccc3OC)n2-c2ccccc2)s1,128,-163% (inactive)
FC(F)(F)c1ccc(Sc2nnc(-c3cccs3)n2CC2CCCO2)nc1 (stereo not given),104,-85.5% (inactive)
O=C(O)c1ccc(NC(=O)c2cccs2)cc1,117,-75.3% (inactive)
Cc1ccc(Nc2nc(N)nc(CN3CCN(Cc4ccc5c(c4)OCO5)CC3)n2)cc1,102,-82.2% (inactive)
CCOC(=O)Cc1csc(NC(=O)c2cccc(OC)c2)n1,113,-15.2% (inactive)
C=CCNc1nc2c(c(=O)n(C)c(=O)n2C)n1CCCCCC,107,4% (inactive)
O=C(Nc1cccnc1)c1cc2c(ccc3ccccc32)o1,140,-160% (inactive)
COc1cccc(Nc2nnc(SCC(=O)N3CC(C)OC(C)C3)s2)c1 (stereo not given),117,-19.6% (inactive)
NC(=O)c1ccsc1NC(=O)COC(=O)Cc1ccsc1,75.6,26.2% (inactive)
CCCc1ccccc1OCCNC(C)=O,105,-76.7% (inactive)
O=C(O)C1CCCCC1C(=O)Nc1ccccn1 (stereo not given),83.2,18.5% (inactive)
O=C(c1cccc2c1C(=O)N(Cc1cccnc1)C2)N1CCN(c2ccccc2)CC1,135,-104% (inactive)

SMILES,nuclei count [%],inhibition
CCCCCCn1c(CN2CCCC(C)C2)nc2c1c(=O)n(C)c(=O)n2C (stereo not given),114,-46.9% (inactive)
Cc1nnc(SCCCn2c(N3CCCCC3)nc3c2c(=O)[nH]c(=O)n3C)s1,93.7,-64.9% (inactive)
Cc1cc(NC(=O)Cc2c(F)cccc2Cl)no1,94.3,34.2% (inactive)
Cc1cc(C(=O)COC(=O)c2n[nH]c3ccccc23)c(C)n1C,96.7,12.4% (inactive)
COc1ccc(NC(=O)CSc2ccccn2)cc1OC,88.2,10.4% (inactive)
O=C(NC1CCCCCC1)c1cc(S(=O)(=O)N2CCC3(CC2)OCCO3)ccc1F,83.7,-16.2% (inactive)
O=C(CN(CC1CCCO1)S(=O)(=O)c1ccc(S(=O)(=O)NC2CC2)cc1)Nc1ccccc1 (stereo not given),96.1,12.1% (inactive)
CCN(CC(=O)Nc1ccc2c(c1)CCC2)Cc1nc2ccccc2c(=O)[nH]1,102,-1.6% (inactive)
O=C(Nc1ccc(-c2nc3ncccc3o2)cc1)c1ccc(Br)o1,100,8.6% (inactive)
COC(=O)Cc1cc(=O)n(-c2ccccc2)[nH]1,111,-67.7% (inactive)
CN(C)c1ccc(C2C3=C(CCCC3=O)OC3=C2C(=O)CCC3)cc1,110,-20.9% (inactive)
CCOC(=O)N1CCN(C(=O)CN(Cc2ccccc2)S(=O)(=O)c2ccc(OC)c(C)c2)CC1,70.5,-6.6% (inactive)
CC1Cc2ccccc2N1CC(=O)NC(=O)NCc1ccco1 (stereo not given),109,2.3% (inactive)
CN(c1ccccc1C(=O)NCC1CCCO1)S(C)(=O)=O (stereo not given),93.8,-12.5% (inactive)
O=C(CSc1ccc(-c2ccccc2)nn1)N1CCOCC1,132,57.9% (active)
O=C(CCC(=O)OCC(=O)c1ccccc1)NC1CCCCC1,112,30.3% (inactive)
N#Cc1c(-c2ccc3c(c2)OCO3)csc1N,106,-102% (inactive)
CCCN1CCN(C(=O)Cn2cccc2C(=O)c2ccccc2)CC1,108,-0.1% (inactive)
CCCCOC(=O)Nc1nccs1,116,-53.6% (inactive)
c1ccc2c(SCc3cn4cccnc4n3)ncnc2c1,93.9,6.3% (inactive)

# Target: Voltage-gated potassium channel subunit beta-2 (Rattus norvegicus) (UniProt P62483)
# Sequence (P62483 whole entry, looked up): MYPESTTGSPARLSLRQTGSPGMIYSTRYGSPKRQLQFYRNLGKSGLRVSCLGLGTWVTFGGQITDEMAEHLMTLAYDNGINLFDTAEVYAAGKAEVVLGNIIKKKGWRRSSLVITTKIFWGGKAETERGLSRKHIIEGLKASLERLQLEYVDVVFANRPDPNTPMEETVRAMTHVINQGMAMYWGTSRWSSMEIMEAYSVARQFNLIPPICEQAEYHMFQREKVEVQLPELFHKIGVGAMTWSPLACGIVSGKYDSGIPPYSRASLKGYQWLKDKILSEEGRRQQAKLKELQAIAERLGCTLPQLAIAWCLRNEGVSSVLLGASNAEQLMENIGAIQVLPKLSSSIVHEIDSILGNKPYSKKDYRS
# Experiment: inhibitors of rat Kvbeta2 reductase activity – biochemical, NADPH fluorescence, primary screen (AID 622);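 note: slope of raw intensity against log time taken from 70 to 1610 s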
# Conditions: recombinant KvBeta, 4-cyanobenzaldehyde reduction, at 10 µM, stronger effect = higher value
row,SMILES,fluorescence slope
1,CC(C)OC(=O)c1cc(NC(=O)C2C3CCC(O3)C2C(=O)O)cc(C(=O)OC(C)C)c1 (stereo not given),-0.454 (inactive)
2,O=C(CSc1nnc(-c2ccc(Br)cc2)n1C1CCCCC1)N1CCCC1,-0.371 (inactive)
3,O=C(c1nn2cccnc2c1Cl)N1CCN(c2ccccc2)CC1,-0.424 (inactive)
4,CCCN1Cc2cccc(C(=O)NC3CCCC3)c2C1=O,-0.349 (inactive)
5,CS(=O)(=O)N(CC(=O)Nc1ccc2c(c1)OCO2)Cc1ccc(Cl)cc1,-0.428 (inactive)
6,COC(=O)C1C2C=CC3(CN(CC4CCCO4)C(=O)C13)O2 (stereo not given),-0.457 (inactive)
7,Cc1ccc(F)cc1NC(=O)C1CCCN(c2ncccn2)C1 (stereo not given),-0.357 (inactive)
8,CC(OC(=O)c1ccco1)C(=O)NCc1cccs1 (stereo not given),-0.444 (inactive)
9,CCc1nnc(NC(=O)CSc2nnc(-c3ccccc3OC)n2-c2ccccc2)s1,-0.396 (inactive)
10,FC(F)(F)c1ccc(Sc2nnc(-c3cccs3)n2CC2CCCO2)nc1 (stereo not given),-0.424 (inactive)
11,O=C(O)c1ccc(NC(=O)c2cccs2)cc1,-0.362 (inactive)
12,Cc1ccc(Nc2nc(N)nc(CN3CCN(Cc4ccc5c(c4)OCO5)CC3)n2)cc1,-0.367 (inactive)
13,CCOC(=O)Cc1csc(NC(=O)c2cccc(OC)c2)n1,-0.459 (inactive)
14,C=CCNc1nc2c(c(=O)n(C)c(=O)n2C)n1CCCCCC,-0.39 (inactive)
15,O=C(Nc1cccnc1)c1cc2c(ccc3ccccc32)o1,-0.355 (inactive)
16,COc1cccc(Nc2nnc(SCC(=O)N3CC(C)OC(C)C3)s2)c1 (stereo not given),-0.409 (inactive)
17,NC(=O)c1ccsc1NC(=O)COC(=O)Cc1ccsc1,-0.453 (inactive)
18,CCCc1ccccc1OCCNC(C)=O,-0.366 (inactive)
19,O=C(O)C1CCCCC1C(=O)Nc1ccccn1 (stereo not given),-0.445 (inactive)
20,O=C(c1cccc2c1C(=O)N(Cc1cccnc1)C2)N1CCN(c2ccccc2)CC1,-0.365 (inactive)

row,SMILES,fluorescence slope
1,CCCCCCn1c(CN2CCCC(C)C2)nc2c1c(=O)n(C)c(=O)n2C (stereo not given),-0.396 (inactive)
2,Cc1nnc(SCCCn2c(N3CCCCC3)nc3c2c(=O)[nH]c(=O)n3C)s1,-0.458 (inactive)
3,Cc1cc(NC(=O)Cc2c(F)cccc2Cl)no1,-0.44 (inactive)
4,Cc1cc(C(=O)COC(=O)c2n[nH]c3ccccc23)c(C)n1C,-0.445 (inactive)
5,COc1ccc(NC(=O)CSc2ccccn2)cc1OC,-0.384 (inactive)
6,O=C(NC1CCCCCC1)c1cc(S(=O)(=O)N2CCC3(CC2)OCCO3)ccc1F,-0.36 (inactive)
7,O=C(CN(CC1CCCO1)S(=O)(=O)c1ccc(S(=O)(=O)NC2CC2)cc1)Nc1ccccc1 (stereo not given),-0.384 (inactive)
8,CCN(CC(=O)Nc1ccc2c(c1)CCC2)Cc1nc2ccccc2c(=O)[nH]1,-0.455 (inactive)
9,O=C(Nc1ccc(-c2nc3ncccc3o2)cc1)c1ccc(Br)o1,-0.125 (active)
10,COC(=O)Cc1cc(=O)n(-c2ccccc2)[nH]1,-0.379 (inactive)
11,CN(C)c1ccc(C2C3=C(CCCC3=O)OC3=C2C(=O)CCC3)cc1,-0.37 (inactive)
12,CCOC(=O)N1CCN(C(=O)CN(Cc2ccccc2)S(=O)(=O)c2ccc(OC)c(C)c2)CC1,-0.38 (inactive)
13,CC1Cc2ccccc2N1CC(=O)NC(=O)NCc1ccco1 (stereo not given),-0.436 (inactive)
14,CN(c1ccccc1C(=O)NCC1CCCO1)S(C)(=O)=O (stereo not given),-0.444 (inactive)
15,O=C(CSc1ccc(-c2ccccc2)nn1)N1CCOCC1,-0.452 (inactive)
16,O=C(CCC(=O)OCC(=O)c1ccccc1)NC1CCCCC1,-0.356 (inactive)
17,N#Cc1c(-c2ccc3c(c2)OCO3)csc1N,-0.451 (inactive)
18,CCCN1CCN(C(=O)Cn2cccc2C(=O)c2ccccc2)CC1,-0.405 (inactive)
19,CCCCOC(=O)Nc1nccs1,-0.404 (inactive)
20,c1ccc2c(SCc3cn4cccnc4n3)ncnc2c1,-0.341 (inactive)
